# Measurements as given in PubChem BioAssay.
# Several values for one entry are separate records, joined by “and”; a condition that tells them apart may be missing. Equal values may be shown once. Activity calls are given as the source filed them. Rule as the data show it, unless noted: active = inhibition above about 80%; inactive = the rest.
# Legend:
# [1] = antimalarial activity against Dd2 strain (AID 2302;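 active = growth inhibition above 50% at the single 2 µM test dose, taken to imply half-maximal potency below 2 µM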;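 also: 0% = DMSO untreated growth and 100% = chloroquine plus artemisinin killed control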); settings: P. falciparum Dd2 in RBCs, LDH growth readout, 72 h; at 2 µM; stronger effect = higher value
# [2] = HepG2 cytotoxicity, primary screen, cytotoxicity control for P. falciparum antimalarial project, cell-based, ATP luminescence (AID 2303;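 active = inhibition above 50%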;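 also: 0% = DMSO wells and 100% = digitonin-killed cells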); settings: HepG2 viability, 24-48 h, at 10 µM, stronger effect = higher value
# [3] = biological target: L-lactate dehydrogenase (Plasmodium falciparum (isolate CDC / Honduras)) (UniProt Q27743); assay: PfLDH activity inhibition – cell lysate, 3D7 strain, counter-screen for P. falciparum growth inhibition project (AID 2304; call rule not given here;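 also: 0% = vehicle and 100% = reference inhibitor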); settings: P. falciparum 3D7 crude extract, LDH APAD/NBT absorbance; at 2 µM; stronger effect = higher value
# [4] = inhibition of 3D7 malaria parasite growth – strain 3D7 (AID 2306; call rule not given here;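 also: 0% = DMSO wells and 100% = chloroquine plus artemisinin control wells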); settings: P. falciparum 3D7 erythrocytic growth, LDH absorbance, 72 h; at 2 µM; stronger effect = higher value
# [5] = circadian clock period modulators, cell-based, LOPAC library, luminescence reporter (AID 2774; call rule not given here;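 also: values are relative to mean of DMSO wells on each plate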); settings: circadian reporter cells, at 7 µM, actives lie on both sides
# [6] = LFS_MB_P medulloblastoma growth inhibition, cell-based, chromothripsis tumors, cisplatin or BGB combos (AID 1671449); settings: LFS_MB_P medulloblastoma cells;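 also: cells exposed for 96 hours; 0% = vehicle DMSO and 100% = killing by high DMSO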
# [7] = HDN33 neuroblastoma growth inhibition, cell-based, chromothripsis tumors, cisplatin or BGB combos (AID 1671450); settings: HDN33 neuroblastoma cells, stronger effect = higher value;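 also: cells exposed to compound for four days; 0% = vehicle DMSO and 100% = cell killing by high DMSO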
# [8] = ICB984 medulloblastoma cell growth inhibition, synergistic combos for chromothripsis tumors, cisplatin or BGB combos (AID 1671451; call rule not given here;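 also: cells exposed for 96 hours before readout; 0% = vehicle DMSO and 100% = killing by high DMSO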); settings: ICB984 medulloblastoma cells, drug combinations, stronger effect = higher value
# [9] = LFS_MB_1R medulloblastoma cell growth inhibition, synergistic combos for chromothripsis tumors, cisplatin or BGB combos (AID 1671452); settings: LFS_MB_1R medulloblastoma cells, stronger effect = higher value;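 also: cells exposed for 96 hours before readout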
# [10] = HTB85 osteosarcoma cell growth inhibition, synergistic combos for chromothripsis tumors, BGB or cisplatin IC20 combos (AID 1671453); settings: HTB85 osteosarcoma cells, drug combinations, stronger effect = higher value;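 also: cells exposed for 96 hours before readout; 0% = vehicle DMSO and 100% = high DMSO killing control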
# [11] = CRL2098 osteosarcoma cell growth inhibition, synergistic combos for chromothripsis tumors, BGB or cisplatin IC20 combos (AID 1671454); settings: CRL2098 osteosarcoma cells, drug combinations, stronger effect = higher value;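 also: cells exposed for 96 h before readout; 0% = vehicle DMSO and 100% = killing by high DMSO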
# [12] = HD-MB03 medulloblastoma cell growth inhibition, synergistic combos for chromothripsis tumors, BGB or cisplatin IC20 combos (AID 1671455; in the data active = inhibition above about 83%;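 also: 0% = vehicle DMSO and 100% = high DMSO as cytotoxic control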); settings: HD-MB03 medulloblastoma cells, stronger effect = higher value
# [13] = UWB1.289 ovarian carcinoma cell growth inhibition, synergistic combos for chromothripsis tumors, BGB or cisplatin combos (AID 1671456); settings: UWB1.289 ovarian carcinoma cells, stronger effect = higher value;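 also: cells exposed to compound for four days; 0% = vehicle DMSO and 100% = killing by high DMSO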
# [14] = LFS_MB_2R medulloblastoma cell growth inhibition, synergistic combos for chromothripsis tumors, cisplatin combos (AID 1671457); settings: LFS_MB_2R medulloblastoma cells, stronger effect = higher value;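 also: cells exposed to compound for four days before readout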
# [15] = MDA-MB-436 breast carcinoma cell growth inhibition, synergistic combos for chromothripsis tumors, BGB or cisplatin combos (AID 1671458; call rule not given here;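 also: cells exposed for 96 hours; 0% = vehicle DMSO and 100% = killing by high DMSO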); settings: MDA-MB-436 breast carcinoma growth inhibition, drug combinations, stronger effect = higher value
# [16] = UWB1.289_BRCA1 ovarian cancer growth, cell-based, BGB or cisplatin combinations (AID 1671459); settings: UWB1.289 BRCA1 ovarian carcinoma, drug combinations, stronger effect = higher value
# [17] = human astrocyte viability loss, single and combined drugs, cytotoxicity control for chromothriptic childhood tumor combination screen, cell-based, BGB or cisplatin IC20 combos (AID 1671460); settings: Human astrocytes, drug combinations, stronger effect = higher value;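 also: cells exposed to compounds for 96 hours before viability readout; 0% = vehicle and 100% = killing control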
# [18] = growth inhibition of BT084 medulloblastoma cells, cell-based, ICGC_MB145, cisplatin and BGB IC40 combos (AID 1671461); settings: drug combinations, stronger effect = higher value;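 also: cells exposed to drugs for 96 hours; 0% = vehicle DMSO and 100% = high DMSO full killing control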
# [19] = growth inhibition of RCMB18 medulloblastoma cells, cell-based, cisplatin and BGB IC40 combos (AID 1671462); settings: stronger effect = higher value;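 also: cells exposed to compound for four days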
# [20] = growth inhibition of CRL1545 osteosarcoma cells, cell-based, cisplatin and BGB IC20 combos (AID 1671464); settings: stronger effect = higher value;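 also: cells exposed to compound for 96 hours before readout; 0% = vehicle DMSO and 100% = high DMSO killing control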
# [21] = measured here: combination with BGB IC40, at 0.05 µM
# [22] = measured here: with BGB IC20 combination, at 0.5 µM
# [23] = measured here: with cisplatin IC20 combination, at 0.5 µM
# [24] = measured here: combination with cisplatin, at 0.5 µM
# [25] = measured here: combination with cisplatin, at 5 µM
# L-lactate dehydrogenase (Plasmodium falciparum (isolate CDC / Honduras)), sequence (Q27743 whole entry, looked up): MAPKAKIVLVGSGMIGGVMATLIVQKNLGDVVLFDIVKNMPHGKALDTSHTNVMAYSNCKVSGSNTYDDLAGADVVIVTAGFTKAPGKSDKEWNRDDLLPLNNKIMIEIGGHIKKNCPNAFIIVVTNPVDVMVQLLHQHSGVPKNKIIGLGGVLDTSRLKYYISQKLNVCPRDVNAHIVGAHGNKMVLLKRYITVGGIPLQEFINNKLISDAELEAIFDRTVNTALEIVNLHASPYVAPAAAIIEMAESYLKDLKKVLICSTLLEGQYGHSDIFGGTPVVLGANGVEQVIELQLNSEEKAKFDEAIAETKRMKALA
compound,measurement,setting,value
C#CCOc1ccc(CC(C)NCC(O)c2cccc(C(F)(F)F)c2)cc1 (centres undefined),growth inhibition,[1],74% (active) and 84% (active)
same,inhibition,[2],5% (inactive) and 28% (inactive)
same,inhibition,[3],1% (inactive) and -2% (inactive)
same,growth inhibition,[4],90% (active) and 93% (active)
C=CCN1CCC2(C)c3cc(O)ccc3CC1C2C (centres undefined),period change,[5],-0.18 h (inactive)
CC(C)[C@@]1(NC(=O)[C@@H]2C=C3c4cccc5[nH]cc(c45)C[C@H]3N(C)C2)O[C@@]2(O)[C@@H]3CCCN3C(=O)[C@H](Cc3ccccc3)N2C1=O,period change,[5],0.465 h (inactive)
COc1cc([C@@H]2c3cc4c(cc3[C@H](O)[C@H]3COC(=O)[C@H]23)OCO4)cc(OC)c1O,inhibition,"[6]; at 0.5 µM, stronger effect = higher value",-9.98% (inactive) and 8.43% (inactive)
same,inhibition,"[6]; measured here: combination with BGB IC20, at 0.005 µM",-2.59% and -6.87%
same,inhibition,"[6]; measured here: combination with BGB IC40, at 0.005 µM",7.46% and -20.3%
same,inhibition,[6]; [21],35.2% and -17%
same,inhibition,"[6]; measured here: combination with cisplatin, at 0.5 µM, stronger effect = higher value",-26% and 12.8%
same,inhibition,"[6]; measured here: combination with cisplatin, at 5 µM, stronger effect = higher value",48% and 29.7%
same,inhibition,"[7]; BGB combo, at 5 µM",64.5% and 57.8%
same,inhibition,[7]; at 0.5 µM,76% (inactive) and 68.9% (inactive)
same,inhibition,"[7]; cisplatin combo, at 5 µM",60.1% and 62.6%
same,inhibition,[7]; [22],66.9% and 60.4%
same,inhibition,[7]; [23],69% and 58.6%
same,inhibition,"[7]; single agent, at 5 µM",77.6% and 81.6%
same,inhibition,"[8]; BGB IC20 combo, at 0.005 µM",12.7% and -7.66%
same,inhibition,"[8]; BGB IC40 combo, at 0.005 µM",1.81% and -7.75%
same,inhibition,"[8]; BGB IC40 combo, at 0.05 µM",4.84% and 20.6%
same,inhibition,[8]; at 0.5 µM,-16.8% (inactive) and -20% (inactive)
same,inhibition,"[8]; cisplatin combo, at 0.05 µM",1.07% and 20.6%
same,inhibition,"[8]; cisplatin combo, at 0.5 µM",-39.6% and -30.5%
same,inhibition,"[8]; cisplatin combo, at 5 µM",-37.8% and -5.3%
same,inhibition,"[8]; measured here: 5 uM single agent, at 5 µM",0.691% and -3.02%
same,inhibition,[9]; at 0.5 µM,4.95% (inactive) and 4.02% (inactive)
same,inhibition,[9]; [21],-9.68% and 4.85%
same,inhibition,[9]; [24],-26.6% and 18%
same,inhibition,[9]; [25],44.6% and 52.8%
same,inhibition,[10]; at 0.5 µM,70% (inactive) and 60.4% (inactive)
same,inhibition,"[10]; measured here: with BGB IC20, at 0.5 µM",56.9% and 41.3%
same,inhibition,"[10]; measured here: with BGB IC20, at 5 µM",58.2% and 51.8%
same,inhibition,"[10]; measured here: with cisplatin IC20, at 0.5 µM",60.9% and 54%
same,inhibition,"[10]; measured here: with cisplatin IC20, at 5 µM",70.5% and 80%
same,inhibition,"[10]; single agent, at 5 µM",87% and 84.5%
same,inhibition,[11]; at 0.5 µM,57.9% (inactive) and 29.8% (inactive)
same,inhibition,"[11]; measured here: combination with BGB at IC20, at 0.5 µM",50.3% and 29.8%
same,inhibition,"[11]; measured here: combination with cisplatin at IC20, at 0.5 µM",57.2% and 5.54%
same,inhibition,[12]; at 0.5 µM,71.7% (inactive) and 69.2% (inactive)
same,inhibition,"[12]; measured here: combo with BGB at IC20, at 0.5 µM",61.9% and 65.3%
same,inhibition,"[12]; measured here: combo with cisplatin at IC20, at 0.5 µM",71.7% and 65.8%
same,inhibition,[13]; at 0.5 µM,44% (inactive) and 35.9% (inactive)
same,inhibition,"[13]; measured here: inhibition with BGB combination, at 0.05 µM",-0.844% and 8.28%
same,inhibition,"[13]; measured here: inhibition with cisplatin combination, at 0.05 µM",0.424% and -0.759%
same,inhibition,[14]; at 0.5 µM,13.5% (inactive) and -0.16% (inactive)
same,inhibition,[14]; [24],23.7% and 7.38%
same,inhibition,[14]; [25],37.2% and 35.6%
same,inhibition,[15]; at 0.5 µM,56.1% (inactive) and 45.1% (inactive)
same,inhibition,"[15]; measured here: BGB combination, at 0.5 µM",36% and 23.1%
same,inhibition,"[15]; measured here: BGB combination, at 5 µM",45.8% and 43.9%
same,inhibition,"[15]; measured here: cisplatin combination, at 0.5 µM",63.1% and 44.6%
same,inhibition,"[15]; measured here: cisplatin combination, at 5 µM",70.8% and 69%
same,inhibition,"[16]; BGB combination, concentration series, at 5 µM",55.3% and 54.8%
same,inhibition,[16]; at 0.5 µM,51.6% (inactive) and 46.7% (inactive)
same,inhibition,"[16]; cisplatin combination, concentration series, at 5 µM",64.1% and 63.1%
same,inhibition,[17]; at 0.5 µM,69.7% (inactive) and 62.4% (inactive)
same,inhibition,"[17]; measured here: combo with BGB IC20, at 0.5 µM",66.6% and 57.1%
same,inhibition,"[17]; measured here: combo with cisplatin IC20, at 0.5 µM",62.5% and 52.4%
same,inhibition,[18]; at 0.5 µM,23.1% (inactive) and 7.97% (inactive)
same,inhibition,"[18]; cisplatin combination, at 0.5 µM",-0.605% and 4.61%
same,inhibition,"[18]; cisplatin combination, at 5 µM",43.4% and 22.5%
same,inhibition,"[18]; measured here: BGB IC40 combination 0.05 uM, at 0.05 µM",7.15% and -9.48%
same,inhibition,"[18]; single agent, at 5 µM",73.2% and 24.9%
same,inhibition,[19]; at 0.5 µM,6.51% (inactive) and -0.09% (inactive)
same,inhibition,"[19]; cisplatin combo, at 5 µM",39.6% and 46.7%
same,inhibition,"[19]; measured here: BGB IC40 combination, at 0.05 µM",-8.85% and -7.39%
same,inhibition,[19]; [24],22% and 15.3%
same,inhibition,"[19]; single agent, at 5 µM",43.2% and -3.33%
same,inhibition,[20]; at 0.5 µM,56.5% (inactive) and 47% (inactive)
same,inhibition,[20]; [22],55% and 43.8%
same,inhibition,[20]; [23],57.3% and 48.6%
same,inhibition,"[20]; single agent, at 0.05 µM",-5.66% and 32.2%
same,inhibition,"[20]; single agent, at 5 µM",83% and 76.2%
